Laboratory results from PubChem BioAssay (NCI).
The panel holds about 83,000 compounds, 20% with a hit somewhere; the sample as a whole holds those more often.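 Treatment: one concentration, 48 hours, 96-well format. Scoring: percent growth, with anything below 10 considered active.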 Values without a mark were called inactive. The source made the active and inactive calls.

Test system: OVCAR-3 ovarian
Assay: NCI-60 one-dose screen, 48 h (100 = growth as untreated, 0 = no growth, -100 = all killed)
Conditions: 10 µM unless noted

In order of falling growth:
1. CNc1ccc(Nc2ccc(S(=O)(=O)O)cc2)c2c1C(=O)c1ccccc1C2=O  121%
2. CC(=O)OC1/C=C\CC/C=C\C1 (centres undefined)  115%
3. O=C(O)CS(=O)c1ccc(Cl)cc1 (centres undefined)  115%
4. Oc1ccc([S+](c2ccc(O)cc2)c2ccc(O)cc2)cc1  114%
5. CCCCCCC(C)N(CC(C)(C)O)C(=O)c1ccc([N+](=O)[O-])cc1 (centres undefined)  113%
6. CC1(C)NC(=S)NC1=O  112%
7. Cc1ccc([C@@H]2C[C@H](O)Cc3ccccc3N2)s1  111%
8. O=C(NCCNCCO)c1cc([N+](=O)[O-])cc([N+](=O)[O-])c1O  110%
9. CC1Cc2cc(F)ccc2-n2cccc21 (centres undefined)  109%
10. CCCCCCCCC1OC1CCCCCCCC(=O)O (centres undefined)  108%
11. CC(=O)c1ccc2c(c1)c1ccccc1n2C  108%
12. CCOC1=C(Cl)C(=O)C(OCC)=C(Cl)C1=O  105%
13. CC(=O)Nc1ccc(C(=O)/C=C/c2ccc(N(C)C)cc2)cc1  105%
14. CC[n+]1c(C)ccc2cc(C)ccc21  104%
15. O=C(CBr)OCc1ccc([N+](=O)[O-])o1  104%
16. O=C(NC1CCN(Cc2ccccc2)CC1)c1cc(-c2cccnc2)nc2ccc(Cl)cc12  94.4%
17. CCN(CC)CCCC(C)Nc1c(C)cnc2cc(Cl)c(C)cc12 (centres undefined)  92.9%
18. COC1=C(OC)C(=O)c2ccccc2C1=O  87.8%
19. O=C(/C=C\c1ccc(NCc2ccc(C(=O)O)cc2)cc1)CCl  72.4%
20. Cc1sc(NC(=O)c2ccc(C(C)(C)C)cc2)c(C(=O)O)c1C  71.7%
21. C=C(C)[C@@H]1CC[C@]2(COC(=O)c3ccccc3C(=O)O)CC[C@]3(C)[C@H](CC[C@@H]4[C@@]5(C)CCCNC(C)(C)[C@@H]5CC[C@]43C)[C@@H]12  68%
22. S=C(N/N=C/c1cc(Cl)cc(Cl)c1)NC12CC3CC(CC(C3)C1)C2  58.2%
23. Cn1c2c(cc(S(=O)(=O)c3ccccc3)c1=O)CCc1c-2cnn1-c1ccc(Cl)cc1  56.4%
24. CCCCCN1CCN(C(CC(=O)c2ccccc2)C(=O)c2ccccc2)CC1 (centres undefined)  55.3%
25. CCCCN(CCC)CCCCCCCCCCN1CCCc2ccccc21  53.7%
26. O=C1C(=O)c2ccccc2C(O)=C1CCCc1ccc(Oc2ccccc2)cc1  49.4%
27. CC([C@H]1CC=C2C3CCC4=C[C@@H](N(C)C)CC[C@]4(C)C3CC[C@@]21C)N(C)C (some centres undefined)  42%
28. COc1ccc(/C=C2\CCCC3=C2N=C2SC=NN2C3c2ccc(OC)c(OC)c2)cc1OC (centres undefined)  37.8%
29. Oc1ccc(CN(Cc2ccc(C(F)(F)F)cc2)Cc2ccc(O)c3ncccc23)c2cccnc12  37.5%
30. O=c1[nH]c(=S)[nH]c(O)c1/C=C1\C=Nc2ccccc21  33.3%
31. COc1ccc(/C=C/C(=O)/C=C/c2cc3ccccc3[nH]c2=O)cc1  32%
32. O=C1C(Br)=CC2C1C1C3CCC3C2(Br)C12OCCO2 (centres undefined)  12.5%

With `Cc1ccc(S(=O)(=O)NC(CCC(=O)Nc2ccccc2)C(=O)Nc2ccccc2)cc1` (centres undefined) the growth was -42% (active).
`Oc1ccc(Br)cc1/C=N/NC(=S)NC12CC3CC(CC(C3)C1)C2` was tested, and the growth was -26.5% (active).
In the case of `CCN(CC)CCCNc1c2ccc(Cl)cc2nc2ccc(OC)cc12`, the growth is reported as -11.5% (active).
With `O=C(/C(Br)=C/c1ccccc1)c1ccccc1` the growth was -31.5% (active).
With `C=CN(C)S(C)(=O)=O` the growth was -14.1% (active).

Test system: HS 578T breast
Assay: as above
Conditions: 10 µM unless noted

In order of falling growth:
1. CC[n+]1c(C)ccc2cc(C)ccc21  112%
2. O=C(NCCNCCO)c1cc([N+](=O)[O-])cc([N+](=O)[O-])c1O  109%
3. O=C(CBr)OCc1ccc([N+](=O)[O-])o1  106%
4. COc1ccc(/C=C/C(=O)/C=C/c2cc3ccccc3[nH]c2=O)cc1  102%
5. CC(=O)OC1/C=C\CC/C=C\C1 (centres undefined)  101%
6. CC(=O)Nc1ccc(C(=O)/C=C/c2ccc(N(C)C)cc2)cc1  101%
7. CCCCCCCCC1OC1CCCCCCCC(=O)O (centres undefined)  98.6%
8. CCN(CC)CCCC(C)Nc1c(C)cnc2cc(Cl)c(C)cc12 (centres undefined)  96.3%
9. O=C1C(=O)c2ccccc2C(O)=C1CCCc1ccc(Oc2ccccc2)cc1  95.7%
10. COc1ccc(/C=C2\CCCC3=C2N=C2SC=NN2C3c2ccc(OC)c(OC)c2)cc1OC (centres undefined)  86.4%
11. O=C(NC1CCN(Cc2ccccc2)CC1)c1cc(-c2cccnc2)nc2ccc(Cl)cc12  83.4%
12. C=C(C)[C@@H]1CC[C@]2(COC(=O)c3ccccc3C(=O)O)CC[C@]3(C)[C@H](CC[C@@H]4[C@@]5(C)CCCNC(C)(C)[C@@H]5CC[C@]43C)[C@@H]12  78.5%
13. O=c1[nH]c(=S)[nH]c(O)c1/C=C1\C=Nc2ccccc21  71.7%
14. CC([C@H]1CC=C2C3CCC4=C[C@@H](N(C)C)CC[C@]4(C)C3CC[C@@]21C)N(C)C (some centres undefined)  61%
15. CCN(CC)CCCNc1c2ccc(Cl)cc2nc2ccc(OC)cc12  34.1%

With `Cn1c2c(cc(S(=O)(=O)c3ccccc3)c1=O)CCc1c-2cnn1-c1ccc(Cl)cc1` the growth was -10.1% (active).
For `Cc1ccc(S(=O)(=O)NC(CCC(=O)Nc2ccccc2)C(=O)Nc2ccccc2)cc1` (centres undefined), the growth was 2.98% (active).
